# Laboratory results taken from PubChem BioAssay (EPA / NIEHS).
# Activity calls are given as the source filed them. How the source made its calls: active means hit-call score of the fitted dose curve at least 0.9, where 1 is the maximum; inactive means score below 0.9.
# Biological target: Signal transducer and activator of transcription 3 (Homo sapiens) (UniProt P40763)
# Assay: ATG_STAT3_CIS: Attagene CIS-FACTORIAL HepG2 Assay for human Signal Transducer and Activator of Transcription 3 (STAT3) (AID 2282963)
# Settings: HepG2, Attagene cis-factorial STAT3 reporter transcription; actives raise or lower the signal
# Protocol: ATG_CIS is a cell-based, multiplexed-readout assay that uses HepG2, a human liver cell line, with measurements taken at 24 hours after chemical dosing in a 24-well plate.ATG_STAT3_CIS is one of 52 assay component(s) measured or calculated from the ATG_CIS assay. It is designed to make measurements of mRNA induction, a form of inducible reporter, as detected with fluorescence intensity signals by Reverse transcription polymerase chain reaction (RT-PCR) and Capillary electrophoresis technology.Data from the assay component ATG_STAT3_CIS was analyzed into 1 assay endpoint. This assay endpoint, ATG_STAT3_CIS, was analyzed with bidirectional fitting relative to DMSO as the negative control and baseline of activity. Using a type of inducible reporter, measures of mRNA for gain or loss-of-signal activity can be used to understand the reporter gene at the transcription factor-level as they relate to the gene STAT3. Furthermore, this assay endpoint can be referred to as a primary readout, because this assay has produced multiple assay endpoints where this one serves a reporter gene function. To generalize the intended target to other relatable targets, this assay endpoint is annotated to the dna binding intended target family, where the subfamily is stat protein.
# Human liver HepG2 cells are transiently transfected with multiple reporter transcription units (MRTUs) in 6-well plates using FuGene 6 reagent (Roche; 3 ml FuGene/1 mg DNA). The MRTU constructs are regulated by a cis-regulating element (promoter). […] A major difference between the CIS and TRANS system is that in CIS activities of endogenous TFs are measured, whereas the TRANS assay evaluates changes in activities of exogenous, chimeric NR-Gal4 proteins. […] At the end of 24 hour incubation, total RNA was isolated using TriZol reagent (Invitrogen). The isolated RNA is then reverse-transcribed using oligo(dT) primer and Mo-MLV reverse transcriptase (Invitrogen) with DNAse I (Ambion) treatment for 30 min. The one-tenth of the produced cDNA was amplified by PCR using Taq DNA polymerase (Invitrogen) and two reporter sequence-specific primers. The PCR products were fluorescently labeled by primer extension with 6-arboxyfluorescein (6-FAM) 5'-labeled reporter sequence-specific primer (2 min at 95 C, 20 s at 68 C and 10 min at 72 C) and these products were digested with 5U of HpaI (New England Biolabs) for 2h at 37 C. The fragments were purified using Qiaquick PCR columns (Qiagen), analyzed on an ABI 3130xL genetic analyzer (Applied Biosystems) with peak positions identified by using a set of X-rhodamine (ROX)-labeled MapMarker1000 molecular weight standards (BioVentures). The raw capillary electrophoresis data was processed using Attagraph software (Attagene).
# Sequence of Signal transducer and activator of transcription 3 (Homo sapiens) (P40763 whole entry, looked up): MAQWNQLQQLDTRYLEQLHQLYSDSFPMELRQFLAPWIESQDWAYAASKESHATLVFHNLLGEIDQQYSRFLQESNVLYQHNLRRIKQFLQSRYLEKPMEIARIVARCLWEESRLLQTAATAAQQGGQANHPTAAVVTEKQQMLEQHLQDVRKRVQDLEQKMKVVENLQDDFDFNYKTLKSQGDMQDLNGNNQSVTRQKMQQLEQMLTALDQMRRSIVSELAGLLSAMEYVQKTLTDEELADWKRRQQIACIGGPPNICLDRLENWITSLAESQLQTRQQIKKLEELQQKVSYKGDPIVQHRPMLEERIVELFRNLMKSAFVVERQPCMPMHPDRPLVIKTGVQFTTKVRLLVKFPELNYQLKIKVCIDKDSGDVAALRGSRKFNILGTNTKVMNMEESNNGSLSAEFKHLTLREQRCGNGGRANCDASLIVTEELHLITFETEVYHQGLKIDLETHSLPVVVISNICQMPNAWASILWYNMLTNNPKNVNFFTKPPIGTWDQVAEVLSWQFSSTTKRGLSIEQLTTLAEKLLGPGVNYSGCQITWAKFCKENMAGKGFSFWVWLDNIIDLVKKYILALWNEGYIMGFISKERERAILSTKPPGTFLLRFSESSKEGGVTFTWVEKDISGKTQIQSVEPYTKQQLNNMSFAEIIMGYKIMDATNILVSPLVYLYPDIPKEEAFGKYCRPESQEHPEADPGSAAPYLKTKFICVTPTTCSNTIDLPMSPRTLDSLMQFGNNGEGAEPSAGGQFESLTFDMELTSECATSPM
Structure (SMILES),outcome,AC50
O=C(O)C1C(C(=O)O)C2(Cl)C(Cl)=C(Cl)C1(Cl)C2(Cl)Cl (stereo not given),inactive,–
Cc1ccc([N+](=O)[O-])cc1C,inactive,–
Clc1ccc(Oc2ccccc2)cc1,inactive,–
CCOP(=S)(OCC)SCSc1ccc(Cl)cc1,inactive,–
Cc1c([N+](=O)[O-])cc2c(c1[N+](=O)[O-])C(C)(C)CC2(C)C,inactive,–
c1ccc2c(c1)Nc1ccccc1S2,inactive,–
FC(F)(F)C(F)(C(F)(F)F)C(F)(F)C(F)(F)CC1CO1 (stereo not given),inactive,–
O=C(O)C(F)(F)OC(F)(F)C(F)(F)OC(F)(F)F,inactive,–
CC(O)C#N (stereo not given),inactive,–
c1ccc2c(c1)sc1ccccc12,inactive,–
CC(Cl)(Cl)C(=O)O,inactive,–
O=P(OCC(Br)CBr)(OCC(Br)CBr)OCC(Br)CBr (stereo not given),inactive,–
C=CC(=O)OCC(CC)(COC(=O)C=C)COC(=O)C=C,inactive,–
CC(C)CBr,inactive,–
N#Cc1cc([N+](=O)[O-])ccc1N,inactive,–
CCNc1nc(Cl)nc(NC(C)(C)C)n1,inactive,–
CSC(C)(C)C=NO,inactive,–
OCC1CO1 (stereo not given),inactive,–
OCC(F)(F)OC(F)(F)C(F)(F)OC(F)(F)CO,inactive,–
Oc1ccc(I)cc1,inactive,–

Structure (SMILES),outcome,AC50
CCCCN(CCCC)SN(C)C(=O)Oc1cccc2c1OC(C)(C)C2,inactive,–
CC1(C)CN=C(NN=C(/C=C/c2ccc(C(F)(F)F)cc2)/C=C/c2ccc(C(F)(F)F)cc2)NC1,–,20.2 µM (active)
c1ccc(OP(Oc2ccccc2)Oc2ccccc2)cc1,inactive,–
O=[N+]([O-])c1ccccc1,inactive,–
CCCCc1ccc(O)cc1,inactive,–
c1cc2c3c(cccc3c1)CC2,inactive,–
Nc1ccc([N+](=O)[O-])cc1Cl,inactive,–
CC(C)(C)OOC(C)(C)C,inactive,–
CCOP(=S)(S)OCC,inactive,–
Cn1[nH]nnc1=S,inactive,–
CCOC(=O)c1ccccc1C(=O)OCC,inactive,–
COP(=O)(O)OC,inactive,–
O=P(Oc1ccccc1)(Oc1ccccc1)Oc1ccccc1,inactive,–
CC(Cl)CN(C)C (stereo not given),inactive,–
O=NN1CCCC1,inactive,–
CCOP(=S)(Oc1ccc([N+](=O)[O-])cc1)c1ccccc1 (stereo not given),inactive,–
Cc1ccc(O)cc1C,inactive,–
O=C(O)C(F)(F)OC(F)(F)C(F)(F)OC(F)(F)C(=O)O,inactive,–
[N-]=[N+]=[N-],inactive,–
CCOP(=S)(OCC)SCSCC,inactive,–
